The record followed here is the supplement of paper PMC7866885, “A novel bicyclic 2,4-diaminopyrimidine inhibitor of Streptococcus suis dihydrofolate reductase” (PeerJ, 2021).

For one assay, the system named is Streptococcus suis HE06. Briefly: percent growth relative to DMSO control; higher = less growth inhibition. The note with it: 10 µM; incubation time 18 h. The procedure: (§1)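 CLSI broth microdilution: 5x10^4 CFU of Streptococcus suis (strain P1/7 or HE06) incubated with 10 µM Pathogen Box compound in cation-adjusted Mueller Hinton broth, 37 °C, 5% CO2, 18 h. Growth read as OD600 and expressed as percent of the DMSO-treated control (100%); mean ± SD of three independent experiments.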

The next assay deals with Streptococcus suis P1/7. The description is as above. The following applies: 10 µM; incubation time 18 h. The procedure: as §1

SMILES strings stand for the structures. ± gives the standard deviation.

On to `c1ccc(C[C@@H]2CN(c3nccc(Oc4ccc(-n5ccnc5)cc4)n3)CCN2)cc1`, for which the percent growth came out at 93.3 ± 12% in the assay on Streptococcus suis HE06 and 90.5 ± 21% in the assay with Streptococcus suis P1/7.

For the compound `O=C(C(Cc1c[nH]c2ccccc12)NS(=O)(=O)c1ccc(Cl)cc1)N1CCCCC1` (configuration not stated), the values for the percent growth with Streptococcus suis HE06 and in the assay on Streptococcus suis P1/7 were 89.3 ± 4.7% and 120 ± 43%, respectively.

Turning to `CC(=O)N(CCN(C(=O)c1ccc(F)cc1)c1ccccc1)c1ccccc1`, the percent growth in the assay on Streptococcus suis HE06 was 86.6 ± 26%; in the assay with Streptococcus suis P1/7, 69 ± 13%.

For the compound `Cc1nnc(NCc2cccc(Cl)c2)c2ccccc12`, the percent growth in the assay on Streptococcus suis HE06 was 80.1 ± 8.7%; in the assay with Streptococcus suis P1/7, 85.4 ± 29%.

For the compound `Cc1ccc2nc(C)c(-c3ccn(Cc4ccccc4)n3)n2c1`, the results for the percent growth in the assay on Streptococcus suis HE06 and in the assay on Streptococcus suis P1/7 were 90 ± 35% and 62.9 ± 23%, respectively.

In the case of `Nc1nc2ccc(-c3cncc(Oc4ccc(F)cc4)c3)cc2[nH]1`, the figures for the percent growth with Streptococcus suis HE06 and with Streptococcus suis P1/7 were 91.8 ± 11% and 111 ± 67%, respectively.

Take `COc1ccc(-c2nn(C(C)C)c3ncnc(N)c23)cc1OC`: the percent growth with Streptococcus suis HE06 was found to be 112 ± 26%; with Streptococcus suis P1/7, 121 ± 74%.

With `Cc1cc(C(=O)Nc2cnn(Cc3ccc(Cl)cc3Cl)c2)no1`, the percent growth in the assay on Streptococcus suis HE06 turned out to be 94.2 ± 5.5%; in the assay on Streptococcus suis P1/7 it was 97.5 ± 11%.

For the compound `COc1cc(Br)cc2cc(C(=O)Nc3cccc(C(F)(F)F)c3)c(=O)oc12`, the percent growth in the assay on Streptococcus suis HE06 came out at 116 ± 26%; with Streptococcus suis P1/7 it was 115 ± 52%.

In the case of `O=C1Nc2ccc(Br)cc2C12NCCc1c2[nH]c2ccccc12` (configuration not stated), the values for the percent growth in the assay on Streptococcus suis HE06 and in the assay on Streptococcus suis P1/7 were 94.7 ± 15% and 112 ± 38%, respectively.

On to `CCCCc1ccc(C(=O)Nc2nccc3ccccc23)nc1`, for which the percent growth in the assay on Streptococcus suis HE06 came to 32.4 ± 32%; in the assay on Streptococcus suis P1/7, 13.4 ± 21%.

As for `O=C(NCc1cc(Cl)cc(Cl)c1)c1c(C(F)(F)F)nc2ccccn12`, the figures for the percent growth in the assay with Streptococcus suis HE06 and in the assay on Streptococcus suis P1/7 were 84.6 ± 3.8% and 60.6 ± 20%, respectively.

Regarding `O=C(Nc1ccc2c(c1)B(O)OC2)c1ccccc1C(F)(F)F`, the percent growth was 88.2 ± 15% in the assay on Streptococcus suis HE06 and 88 ± 14% in the assay with Streptococcus suis P1/7.

Take `O=C(CCC1CCCCC1)Nc1cccc(-c2nnc(-c3ccco3)o2)c1`: the percent growth is 93.8 ± 3.7% with Streptococcus suis HE06 and 111 ± 46% in the assay with Streptococcus suis P1/7.

As for `CNC(=O)c1cc(S(=O)(=O)N2CCN(c3ccccn3)CC2)cs1`, the values for the percent growth in the assay with Streptococcus suis HE06 and in the assay on Streptococcus suis P1/7 were 79.7 ± 12% and 129 ± 58%, respectively.

With `NS(=O)(=O)c1cccc(-c2ccc3ncc(N4CCOCC4)nc3c2)c1`, the percent growth in the assay on Streptococcus suis HE06 amounted to 99.2 ± 34%; with Streptococcus suis P1/7, 71.6 ± 6.4%.

As to `Cc1ccc2nc(Cl)c(CNCc3cccs3)cc2c1`, the percent growth came to 93.6 ± 9.5% in the assay with Streptococcus suis HE06 and 100 ± 21% in the assay with Streptococcus suis P1/7.

Take `Cc1cc(OCC(=O)Nc2ccc(C(C)C)cc2)n(C)c(=O)c1C#N`: the percent growth was found to be 99.6 ± 7.3% in the assay with Streptococcus suis HE06 and 79 ± 12% in the assay with Streptococcus suis P1/7.

On to `CN1CCN(c2cc(-c3ccc(F)cc3)nc(-c3ccncc3)n2)CC1`, for which the percent growth in the assay on Streptococcus suis HE06 turned out to be 83.6 ± 3.7%; with Streptococcus suis P1/7, 89.1 ± 28%.

On to `CCn1ncc2c(NC3CCOCC3)c(CNC(=O)c3ccnn3C)c(C)nc21`, for which the values for the percent growth in the assay on Streptococcus suis HE06 and in the assay on Streptococcus suis P1/7 were 109 ± 24% and 85.7 ± 26%, respectively.

For `CCCNC(=O)N1CCC2(CC1)CC(=O)c1cc(C)ccc1O2`, the percent growth in the assay with Streptococcus suis HE06 was determined as 87.9 ± 23%; with Streptococcus suis P1/7, 61.5 ± 9.9%.

Regarding `Clc1ccc(-n2cc(COc3ccnc4ccccc34)nn2)cc1`, the percent growth was 84.2 ± 6% in the assay with Streptococcus suis HE06 and 77.9 ± 13% in the assay with Streptococcus suis P1/7.

Regarding `COc1cccc2c(C)nc(N=C(N)N)nc12`, the percent growth stood at 57.7 ± 22% with Streptococcus suis HE06 and 66.8 ± 52% in the assay with Streptococcus suis P1/7.

As to `Clc1cccc(C(c2ccc(CN3CCNCC3)cc2)n2ccnc2)c1` (configuration not stated), the percent growth with Streptococcus suis HE06 worked out at 96.6 ± 38%; in the assay on Streptococcus suis P1/7, 76.7 ± 5.8%.

With `CC(C)(C)C1CCC(CC2=C(O)C(=O)c3ccccc3C2=O)CC1` (configuration not stated), the percent growth with Streptococcus suis HE06 is 17.3 ± 28%; in the assay with Streptococcus suis P1/7 it was 36.3 ± 11%.

Regarding `CC1COC2(CCN(c3nc(=O)c4cc(C(F)(F)F)cc([N+](=O)[O-])c4s3)CC2)O1` (configuration not stated), the values for the percent growth with Streptococcus suis HE06 and with Streptococcus suis P1/7 were 80.1 ± 1.6% and 81.2 ± 24%, respectively.

On to `Cc1cc(NCC(C)C)c2n[nH]c(-c3ccccc3)c2n1`, for which the percent growth in the assay with Streptococcus suis HE06 came to 81.1 ± 5.3%; with Streptococcus suis P1/7 it was 122 ± 79%.

In the case of `O=S(=O)(c1ccc(Cl)cc1)N1CCN(C(=S)NCc2ccco2)CC1`, the results for the percent growth with Streptococcus suis HE06 and in the assay on Streptococcus suis P1/7 were 93.7 ± 22% and 92.6 ± 17%, respectively.

For the compound `Cc1nc(-c2cccc(NCc3ccccc3)c2)[nH]c1C`, the percent growth in the assay with Streptococcus suis HE06 was 60.1 ± 36%; in the assay with Streptococcus suis P1/7, 12 ± 5.5%.

In the case of `NCCC(O)C(=O)N[C@@H]1C[C@H](N)[C@@H](OC2O[C@H](CN)[C@@H](O)[C@H](O)[C@H]2O)[C@H](O)C1OC1O[C@H](CO)[C@@H](O)[C@H](N)[C@H]1O` (some centres not stated), the percent growth in the assay on Streptococcus suis HE06 is 104 ± 4.8%; in the assay on Streptococcus suis P1/7 it was 87.5 ± 38%.

On to `Clc1ccc(CN2CCN(C3=NCCN3)CC2)cc1Cl`, for which the percent growth with Streptococcus suis HE06 amounted to 89 ± 2.1%; in the assay with Streptococcus suis P1/7, 72.2 ± 28%.

With `O=C(NCc1nnc2n1CCCCC2)c1ccc(-c2ccc(F)cc2)o1`, the results for the percent growth in the assay on Streptococcus suis HE06 and in the assay on Streptococcus suis P1/7 were 82.7 ± 15% and 106 ± 42%, respectively.

On to `CO[C@H]1/C=C/O[C@@]2(C)Oc3c(C)c(O)c4c(O)c(/c(=C/NN5CCN(C)CC5)c(O)c4c3C2=O)=N\C(=O)/C(C)=C\C=C/[C@H](C)[C@H](O)[C@@H](C)[C@@H](O)[C@@H](C)[C@H](OC(C)=O)[C@@H]1C`, for which the percent growth in the assay with Streptococcus suis HE06 came out at 4.41 ± 2.2%; in the assay with Streptococcus suis P1/7, 1.07 ± 0.94%.

Take `CC(C)c1ncc(-c2ccncc2)c([C@H]2CC[C@H](CNC(=O)c3cccnc3)CC2)n1`: the percent growth in the assay with Streptococcus suis HE06 worked out at 82.4 ± 8.9%; in the assay on Streptococcus suis P1/7, 125 ± 64%.

For the compound `COc1ccc(C2=NCCN2)cc1-c1cn(-c2cccc(C3=NCCN3)c2)nn1`, the percent growth in the assay on Streptococcus suis HE06 amounted to 99.9 ± 10%; in the assay on Streptococcus suis P1/7, 87.9 ± 21%.

Take `COc1ccc2nc(C)cc(OCC(=O)NCc3ccccc3)c2c1`: the percent growth came out at 91.7 ± 11% in the assay with Streptococcus suis HE06 and 75.5 ± 9.7% with Streptococcus suis P1/7.
